Rows were chosen to be rich in hits. Some 12% of all compounds tested hit in one or more screens of this group.
Sfp PPTase inh – inhibitors of Bacillus subtilis Sfp phosphopantetheinyl transferase. Q9F4F7. Biochemical Sfp PPTase activity, qHTS. Potency, µM, actives largely listed as inhibitors. actives 3.5% (n = 310,000). AID 1490;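 also: the enzyme is Sfp with the accession as filed and its product quenches rhodamine fluorescence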
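Reaction rates are the 30-min fluorescence difference (ex 525, em 598 nm) in wells containing 15 nM Sfp, 5 uM rhodamine-CoA and 12.5 uM BHQ-2-YbbR at pH 7.6 with 10 mM MgCl2.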
HP1b binding inh – inhibitors of HP1-beta chromodomain binding to methylated histone tails. P83916. Potency, µM (titrated, usually from 114 µM), most hits filed as inhibitors. AID 540317. AlphaScreen HP1-beta / biotin-H3K9me3 peptide binding. actives 0.56% (n = 390,000); also: nearly all actives have a fitted effect of over 70% in size
Target sequence (P83916 whole entry, looked up): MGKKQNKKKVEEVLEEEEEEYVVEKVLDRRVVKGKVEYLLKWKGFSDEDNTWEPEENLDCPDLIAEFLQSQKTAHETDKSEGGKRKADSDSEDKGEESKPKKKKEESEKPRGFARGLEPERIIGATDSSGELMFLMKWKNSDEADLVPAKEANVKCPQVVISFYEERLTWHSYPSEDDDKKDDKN
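HP1-beta protein (50 nM final) preincubated 30 min at room temperature with biotinylated H3(1-18)K9me3 peptide (50 nM) in PBS pH 7.4, 0.01% Tween-20, then compound added for 30 min. AlphaScreen streptavidin donor/nickel chelate acceptor beads (10 ug/mL final), 30 min dark, luminescence read.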
G9a inh – G9a (human) methyltransferase inhibition | Q96KQ7 | actives 8.8% (n = 350,000) | AID 504332 | Potency, µM (top dose mostly 102 µM), usual class: inhibitors | G9a H3K9 monomethylation, AlphaScreen, 2 h; also: nearly all actives have a fitted effect of over 75% in size
Target sequence (Q96KQ7 913-1193 limits assumed): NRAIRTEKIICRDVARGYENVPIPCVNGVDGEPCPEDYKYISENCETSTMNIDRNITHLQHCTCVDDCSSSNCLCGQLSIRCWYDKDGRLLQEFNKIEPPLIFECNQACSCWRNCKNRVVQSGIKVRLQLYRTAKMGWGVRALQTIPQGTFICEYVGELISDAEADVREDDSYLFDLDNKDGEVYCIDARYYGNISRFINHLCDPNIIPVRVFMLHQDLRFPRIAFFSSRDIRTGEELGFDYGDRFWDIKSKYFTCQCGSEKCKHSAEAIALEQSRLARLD
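G9a (20 nM) was preincubated 15 min with compound, then reacted 2 h at room temperature with 500 nM biotin-H3K9 peptide and 20 µM SAM. Monomethyl-H3K9 detected by AlphaScreen using anti-H3K9me1 antibody.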
JMJD2A Tudor – blocks the human JMJD2A Tudor domain | actives 4.4% (n = 390,000) | AlphaScreen JMJD2A-Tudor / H3K4me3 peptide binding | Potency, µM (highest dose often 114 µM), actives largely listed as inhibitors | O75164; also: nearly all actives have a fitted effect of over 50% in size
TDP1 block – TDP1 (human) enzyme inhibition | Q9NUW8 | recombinant TDP1, AlphaScreen DNA substrate cleavage | Potency, µM (highest dose often 130 µM), most hits filed as inhibitors | actives 0.28% (n = 350,000); also: nearly all actives have a fitted effect of over 40% in size
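AlphaScreen read-out: signal falls as enzyme removes the 3' tyrosine-FITC from a 5'-biotinylated DNA oligo (15 nM, 5 min, RT). Enzyme was E. coli-made recombinant Tdp1 at 1 nM, exposed to compound for 15 min beforehand; beads 10 ug/ml, 10 min.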
BAZ2B inh – blocks human BAZ2B. Q9UIF8. AlphaScreen BAZ2B-H3K14Ac peptide displacement. Potency, µM (top dose mostly 114 µM), actives largely listed as inhibitors. actives 4.4% (n = 360,000). AID 504333; also: nearly all actives have a fitted effect of over 60% in size
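AlphaScreen luminescence quantifies BAZ2B engagement of H3K14Ac peptide; the protein and biotinylated peptide are both at 50 nM final, buffer PBS pH 7.4 with 0.01% Tween-20, all steps at room temperature.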
Numbers stand for hits; ! = repeats disagree; [ ] = remark or other dose. Calls follow the shape of the dose curve; as a rule, active = well fitted curve in the direction sought with a large enough effect; inconclusive = small, poorly fitted or top-dose-only effect, or another doubt; inactive = no such curve, though single readings can be large; an effect the other way counts as inactive or inconclusive.

Screening NC(=O)c1ccc(N=Nc2c(O)c3ccccc3[nH]c2=O)cc1 returned Sfp PPTase inh inactive, G9a inh inconclusive, TDP1 block inactive and BAZ2B inh inconclusive.
COc1cc(NC(=O)c2cc3c(=O)oc4ccc(C)cc4c3s2)cc(OC)c1OC was read as HP1b binding inh inactive, G9a inh inactive, JMJD2A Tudor inactive, TDP1 block inactive and BAZ2B inh inactive.
Cc1cccc(NC(=O)Cn2nc(-c3ccco3)ccc2=O)c1C was read as Sfp PPTase inh inactive, HP1b binding inh inactive, G9a inh inconclusive, JMJD2A Tudor inactive, TDP1 block inactive and BAZ2B inh inactive.
Screening O=C(CN1CCN(C(=O)c2ccc(OCc3cn4ccccc4n3)cc2)CC1)Nc1cccc(F)c1 returned HP1b binding inh inactive, JMJD2A Tudor inactive and TDP1 block inactive.
`Cc1ccc(NC(=O)CN2CCCCCC2)cc1Br` gave Sfp PPTase inh inactive, HP1b binding inh inconclusive, G9a inh 22.4µM, JMJD2A Tudor 3.16µM and BAZ2B inh inconclusive.
O=C(COc1ccccc1)Nc1nnc(-c2ccccc2Cl)o1 was read as HP1b binding inh inactive and JMJD2A Tudor 22.4µM.
Screening Cc1cc(C)c(C)c(S(=O)(=O)NCC(=O)Nc2ccc(F)cc2)c1C returned Sfp PPTase inh inactive, HP1b binding inh inactive, G9a inh inactive[12.7 µM], JMJD2A Tudor inactive, TDP1 block inactive and BAZ2B inh inactive.
Screening C/C(=N/NC(=O)CNC(=O)c1ccc2c(c1)OCO2)c1ccc2c(c1)CCCC2 returned Sfp PPTase inh inactive, HP1b binding inh inactive, G9a inh inactive, JMJD2A Tudor inactive and TDP1 block inactive.
`Cc1cccc(CN2C(=O)c3ccccc3S(=O)(=O)c3ccc(C(=O)OCC4CCCO4)cc32)c1` (stereo not given) gave HP1b binding inh inactive, G9a inh inactive, JMJD2A Tudor inactive, TDP1 block inactive and BAZ2B inh inactive.
Screening COc1ccc(C=C2SC(=S)NC2=O)cc1 returned HP1b binding inh inactive and JMJD2A Tudor inactive.
`O=S(=O)(NCCNc1nc(-c2ccco2)nc2ccccc12)c1ccccc1` gave JMJD2A Tudor inconclusive and TDP1 block inactive.
`CC(C)N(C(=O)CSc1nc2c([nH]1)c(=O)n(C)c(=O)n2C)c1ccccc1` gave Sfp PPTase inh inactive, HP1b binding inh inactive, G9a inh 25µM, JMJD2A Tudor inactive, TDP1 block inactive and BAZ2B inh inactive.
Screening Nc1cc(C(=O)N/N=C/c2cccc([N+](=O)[O-])c2)n[nH]c1=O returned Sfp PPTase inh inactive, HP1b binding inh inactive, G9a inh inconclusive, JMJD2A Tudor inconclusive and BAZ2B inh 56µM.
Screening CCc1nn(Cc2cc(C)ccc2C)c(=O)c2cc3cc(C)ccc3n12 returned HP1b binding inh inactive, G9a inh inactive, JMJD2A Tudor inactive, TDP1 block inactive and BAZ2B inh inactive.
Screening Cc1[nH]c2ccccc2c1/C=N/NC(=O)CNC(=O)Cc1ccccc1 returned Sfp PPTase inh inactive, HP1b binding inh inactive, G9a inh 70.8µM, JMJD2A Tudor inactive, TDP1 block inactive and BAZ2B inh inconclusive.
Cc1cc(C)n(-c2ccc([N+](=O)[O-])cc2-c2nn[nH]n2)n1 was read as Sfp PPTase inh 79µM, HP1b binding inh inactive, G9a inh inconclusive, JMJD2A Tudor inactive, TDP1 block inactive and BAZ2B inh inconclusive.
`CCN1CCN(c2ccc(S(=O)(=O)N3CCCCC3)cc2NC(=O)c2sccc2C)CC1` gave HP1b binding inh inactive, G9a inh 2.24µM, JMJD2A Tudor inactive, TDP1 block inactive and BAZ2B inh inconclusive.
Screening COc1ccccc1N=C(C)C1=C(O)CC(c2ccccc2)CC1=O (stereo not given) returned Sfp PPTase inh inactive, HP1b binding inh inactive, G9a inh 50µM, JMJD2A Tudor inconclusive, TDP1 block inactive and BAZ2B inh inconclusive.
Screening COc1ccccc1NC(=O)c1c(C)cc(C)nc1SCC(=O)c1ccc(Cl)cc1 returned HP1b binding inh inactive, G9a inh inconclusive, JMJD2A Tudor inactive, TDP1 block inactive and BAZ2B inh inactive.
COc1ccc(N2CCN(S(=O)(=O)CCNC(=O)c3c(F)cccc3Cl)CC2)cc1 was read as HP1b binding inh inactive, G9a inh inactive, JMJD2A Tudor inactive, TDP1 block inactive and BAZ2B inh inactive.
`COc1ccc(-c2[nH]c(-c3cccc(OC)c3)nc2SCC(=O)NC2CCCC2)cc1` gave Sfp PPTase inh inactive, HP1b binding inh inactive, G9a inh 79µM!, JMJD2A Tudor inconclusive, TDP1 block inactive and BAZ2B inh inconclusive.
For Cc1ccc(C)c(N2CCN(C(=O)CN3C(=O)CSc4c3c(C)nn4-c3ccccc3)CC2)c1 the results were HP1b binding inh inactive, G9a inh inactive, JMJD2A Tudor inactive, TDP1 block inactive and BAZ2B inh inactive.
For Cc1cc(SCC(=O)NC(=O)NCc2ccco2)nc2ccccc12 the results were Sfp PPTase inh 25µM, HP1b binding inh inactive, G9a inh inconclusive, JMJD2A Tudor inactive, TDP1 block inactive and BAZ2B inh inactive.
O=C(CSc1ccc(Cl)cc1)Nc1nnc(-c2cccc([N+](=O)[O-])c2)s1 was read as Sfp PPTase inh inactive, HP1b binding inh inactive, G9a inh 40µM, JMJD2A Tudor inactive, TDP1 block inactive and BAZ2B inh inactive.
CC(=O)C1=C(c2ccc(Cl)cc2)N(C(C)=O)n2c(nnc2C2CCCCC2)S1 was read as HP1b binding inh inactive, G9a inh inactive, JMJD2A Tudor inactive, TDP1 block inactive and BAZ2B inh inactive.
Screening O=C(NNC(=S)NC(=O)c1ccc(F)cc1)c1cccnc1 returned Sfp PPTase inh inactive, HP1b binding inh inactive, G9a inh 11µM, JMJD2A Tudor inactive, TDP1 block inactive and BAZ2B inh inactive.
Screening CCC(c1nnnn1Cc1ccco1)N(CCN1CCOCC1)Cc1cc2cc(C)ccc2[nH]c1=O (stereo not given) returned Sfp PPTase inh 45µM, HP1b binding inh inactive, G9a inh inconclusive, JMJD2A Tudor inactive, TDP1 block inactive and BAZ2B inh inactive.
For Cc1ccc(S(=O)(=O)c2c(N)n(CCCN(C)C)c3nc4ccccc4nc23)cc1 the results were Sfp PPTase inh inactive, HP1b binding inh inactive, G9a inh inactive[12.7 µM], JMJD2A Tudor inactive, TDP1 block inactive and BAZ2B inh inactive.
Screening COc1cc(/C=C2\SC(=S)N(CCCCC(=O)O)C2=O)ccc1OS(=O)(=O)c1ccc(C)cc1 returned HP1b binding inh inconclusive, G9a inh inconclusive, JMJD2A Tudor 50µM and BAZ2B inh 35µM.
`COc1ccc(C(=O)NCCSC2CCCCC2)cc1` gave Sfp PPTase inh inactive, HP1b binding inh inactive, G9a inh inactive, JMJD2A Tudor inactive, TDP1 block inactive and BAZ2B inh inactive.
